Experimental data reported in ChEMBL document CHEMBL1201862, “PubChem BioAssay data set” (2004).
In all, about 58,000 sequences went through this assay and about 4,000 (6.9%) were called active. Rule as the data show it: active = GI50 up to about 1.1 µM and inactive = higher. A selection follows. Entries with a potency or affinity are not part of this list.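 All cell lines were grown in 96-well plates and treated with compound for 48 hours. GI50 marks 50% less growth.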

system: KM12; experiment: NCI tumour cell line growth inhibition, 48 h

| Substance | GI50 |
| --- | --- |
| [Bis(aminomethyl)pentamethylenesilane]dichloropaltinum(II), CHEMBL2146202 | 5.56 µM |
| [Bis(aminomethyl)tetramethylenesilane]dichloropaltinum(II), CHEMBL2146205 | 78 µM |
| mu-(1,7-nanodiamine-N,N')bis-(cis-aminedichloroplatimum (II)), CHEMBL2146215 | 97.1 µM |
| [Bis(aminomethyl)pentamethylenesilane]tetrachloropaltinum(IV), CHEMBL2146204 | 4.12 µM |
| [Bis(aminomethyl)ethylmethylsilane]tetrachloroplatinum(IV), CHEMBL2146192 | 3.89 µM |
| [Bis(aminomethyl)diethylsilane]tetrachloroplatinum(IV), CHEMBL2146203 | 8.85 µM |
| [Bis(aminomethyl)dimethylsilane]dichloroplatinum (II), CHEMBL2146201 | > 100 µM |
| CISPLATIN, CHEMBL11359 | 10 µM |
| [Bis(aminomethyl)dimethylsilane]tetrachloroplatinum(IV), CHEMBL2146190 | 18.1 µM |
| [Bis(aminomethyl)tetramethylenesilane]tetrachloropaltinum(IV), CHEMBL2146189 | 14.8 µM |
| cis-Bis[[(trimethylsilyl)methyl]amino]tetrachloroplatinum(IV), CHEMBL2146191 | 9.66 µM |
